Rows were chosen to be rich in hits. Some 3.9% of all compounds tested hit in one or more screens of this group.
Autofluor counter: flagged as autofluorescent in microsphere protease counterscreen; compound autofluorescence counterscreen, microsphere flow cytometry; hits give high values; fluorescence intensity (concentration not given with the values); actives 3.1% (n = 360,000); in the data active = fluorescence intensity above about 16000; inconclusive = no clear call, values can overlap the other calls
3CLpro inhibitor: SARS-CoV 3CLpro protease inhibition; P0C6X7; actives 0.14% (n = 290,000); recombinant SARS-CoV 3CLpro, quenched FRET peptide cleavage; inhibition, % at 6 µM; in the data active = inhibition above about 12%
Anthrax LF inh2: inhibitors of Bacillus anthracis lethal factor protease. P15917. multiplex microsphere protease cleavage assay, LF. inhibition, % at 10 µM. actives 0.12% (n = 360,000). AID 588501; in the data active = inhibition above about 30%; inconclusive = no clear call, values can overlap the other calls; also: plate controls were buffer without enzyme for full effect and enzyme alone for no effect
Target sequence (P15917 whole entry, looked up): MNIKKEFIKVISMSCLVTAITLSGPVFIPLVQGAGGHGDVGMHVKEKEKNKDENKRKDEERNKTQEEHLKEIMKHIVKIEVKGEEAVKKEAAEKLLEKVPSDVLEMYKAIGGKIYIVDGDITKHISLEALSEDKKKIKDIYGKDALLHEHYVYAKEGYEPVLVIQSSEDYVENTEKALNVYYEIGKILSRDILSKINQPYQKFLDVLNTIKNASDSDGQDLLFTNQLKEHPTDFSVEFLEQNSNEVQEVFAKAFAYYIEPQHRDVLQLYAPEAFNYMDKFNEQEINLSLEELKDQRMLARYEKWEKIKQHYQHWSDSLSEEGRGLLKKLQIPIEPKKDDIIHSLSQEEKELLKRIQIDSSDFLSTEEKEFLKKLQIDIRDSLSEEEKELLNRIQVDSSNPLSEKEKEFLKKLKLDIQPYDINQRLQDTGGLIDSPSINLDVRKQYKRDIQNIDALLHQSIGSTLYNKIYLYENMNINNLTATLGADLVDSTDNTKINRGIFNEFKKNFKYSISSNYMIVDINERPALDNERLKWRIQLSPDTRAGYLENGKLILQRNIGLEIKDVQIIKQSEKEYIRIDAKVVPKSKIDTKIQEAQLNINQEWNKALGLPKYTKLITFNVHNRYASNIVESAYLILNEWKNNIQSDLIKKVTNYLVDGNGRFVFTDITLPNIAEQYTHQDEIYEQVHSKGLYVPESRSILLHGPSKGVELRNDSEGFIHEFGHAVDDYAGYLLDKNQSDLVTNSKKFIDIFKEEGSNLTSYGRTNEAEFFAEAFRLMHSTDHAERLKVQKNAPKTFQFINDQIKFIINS
BoNT-F LC inh: BoNT F light chain protease inhibition | inhibition, % at 10 µM | AID 588497 | Multiplex microsphere protease cleavage assay, flow cytometry | actives 0.22% (n = 360,000); in the data active = inhibition above about 35%, passing the limit was not always enough; inconclusive = no clear call, values can overlap the other calls; also: plate controls were buffer without enzyme for full effect and enzyme alone for no effect
BoNT-A LC inh2: inhibitors of Botulinum neurotoxin A light chain protease | multiplex microsphere protease substrate cleavage, flow cytometry | inhibition, % at 10 µM | actives 0.17% (n = 360,000); in the data active = inhibition above about 30%; inconclusive = no clear call, values can overlap the other calls; also: plate controls were buffer without enzyme for full effect and enzyme alone for no effect
CCHF vOTU inh-1: CCHFV vOTU protease inhibition. AID 651958. actives 0.55% (n = 370,000). Pep-AMC fluorescence. inhibition, % at 11.5 µM; also: 0% = vehicle wells with enzyme and 100% = no enzyme wells
CCHF vOTU inh-2: CCHFV vOTU protease inhibition, confirmation; shares compounds with CCHF vOTU inh-1; actives 17% (n = 1,900); Recombinant CCHFV vOTU, Pep-AMC fluorescence; inhibition, % at 11.5 µM
The depositor's hits bear a star; ? = inconclusive; . = no result given. Rule as the data show it, unless noted: active = inhibition above about 30%; inactive = the rest.

SMILES	Autofluor counter	3CLpro inhibitor	Anthrax LF inh2	BoNT-F LC inh	BoNT-A LC inh2	CCHF vOTU inh-1	CCHF vOTU inh-2
c1ccc(OCc2nnc3sc(-c4cccs4)nn23)cc1	3558	-7	-1	5	1	10	.
Cc1ccccc1-c1cccc2c3c([nH]c12)[C@@H]1C[C@H]2[C@@H](CN1CC3)[C@H](C)ON2C	.	.	.	.	.	7	.
CCOC(=O)/C=C/C(=O)Nc1ccc(S(=O)(=O)Nc2cc(OC)nc(OC)n2)cc1	3474	.	4	4	0	3	.
COC(=O)c1ccc(Cn2ccc3ccc(-c4ccc5ccn(C(=O)c6ccccc6C)c5c4)cc32)cc1	.	.	.	.	.	2	.
CCc1ccc(CN(C)C(=O)c2cc(COc3cncc(Cl)c3)on2)cc1	3925	.	-1	-5	0	6	.
COC1=CC(=O)c2nc(Cl)ccc2C1=O	6398	.	-10	-3	0	113*	100*
O=C(c1ccccc1)c1c[nH]c(C(=O)NCCCn2ccnc2)c1	3617	6	-6	23	0	1	.
N/C(=N\OC(=O)c1cccc(Br)c1)c1ccc(Br)cc1	3015	-1	-4	-7	0	1	.
Cc1nc2sc(C(=O)NCc3ccc4c(c3)OCO4)c(N)c2c(C)c1Cl	.	.	.	.	.	4	.
CCCCn1c(N)c(N(CC(C)C)C(=O)CSCC(=O)Nc2cccc(C)c2)c(=O)[nH]c1=O	6467	.	-2	-15	-1	34*	-21
NC(=O)c1sc2nc3c(c(-c4ccco4)c2c1N)CCC3	10619	-16	-5	-8	1	49*	13
CC(=O)/C(=N\Nc1ccccc1)Sc1nnc(-c2ccccc2)n1-c1ccccc1	2531	-2	-2	-1	0	-2	.
CC(=O)N1CCc2c(sc(NC(=O)C3CC3)c2-c2nc3ccccc3s2)C1	6145	-1	-6	1	2	50*	-20
O=C(CNC(=O)C1CCCCC1)OCC(=O)c1ccc(Br)cc1	6251	6	5	4	0	-2	.
CN1CCc2c(sc(NC(=O)Cc3ccccc3)c2C#N)C1	4769	-6	-12	-25	-2	-5	.
COc1ccccc1CNC(=O)COC(=O)C1CCN(c2ccc(C(F)(F)F)cn2)CC1	5209	.	-1	4	4	44*	-10
O=C(Nc1ccc(NS(=O)(=O)c2ccccc2)cc1)c1ccc(Cl)cc1	5541	2	-3	-7	-6	3	.
O=C(NCC1CCN(C(=O)C(=O)c2cc3ccccc3o2)CC1)c1ccc2c(c1)OCCCO2	.	.	.	.	.	-4	.
CCOc1cc(/C=C2\C(=O)N(CCC#N)N=C2C)ccc1OCC(N)=O	4440	1	2	9	2	44*	-24
Cc1cccc(CCNC(=O)c2ccc(Sc3ccccc3Cl)c([N+](=O)[O-])c2)c1	.	.	.	.	.	16	.
COn1c(C)c(C(C)=O)c2c3nonc3ccc21	4930	4	-1	0	1	31*	-3
NS(=O)(=O)c1ccc(NC(=S)Nc2ccc(OCc3ccccc3)cc2)cc1	4131	1	-2	0	-1	-6	.
COc1cccc(N)c1	.	.	.	.	.	0	.
COc1ccc(CN(C)C(=O)[C@H]2O[C@@H](n3ccc(=O)[nH]c3=O)[C@H](O)[C@@H]2O)cc1OC	4351	.	3	1	-1	30*	3
Oc1cc(NCCN2CCOCC2)cc2cccnc12	2791	.	-5	-6	0	99*	46*
SMILES	Autofluor counter	3CLpro inhibitor	Anthrax LF inh2	BoNT-F LC inh	BoNT-A LC inh2	CCHF vOTU inh-1	CCHF vOTU inh-2
CCOC(=O)c1c(C)c(C(=O)N2CCN(c3ccccc3)CC2)c(C)n1C	2143	3	-1	2	0	0	.
Cc1cc(NC(=O)c2ccc(NS(=O)(=O)c3ccc(F)cc3)cc2)no1	.	.	.	.	.	2	.
COC(=O)CN1C(=S)N(c2ccc(OC)cc2)C(=O)/C1=C/c1cccs1	2071	4	1	-2	1	10	.
C[C@@H]1CN([C@@H](C)CO)C(=O)CCCn2nncc2CO[C@H]1CN(C)C(=O)Nc1ccccc1C(F)(F)F	3771	.	-5	-4	0	30*	-20
CCC(C)(C)n1nnnc1C(c1cccnc1)N1CCN(c2cccc(C(F)(F)F)c2)CC1 (stereo not drawn)	3930	-6	0	-8	1	30*	3
COc1cccc(/C=N/Nc2ccnc(=O)[nH]2)c1O	3003	1	3	-19	-2	31*	-9
CC(C)[C@H](NC(=O)c1ccccc1F)C(=O)NNC(=O)c1cccs1	3972	.	-8	2	0	5	.
COc1cccc(NC(=O)CN(C)C(=O)CN2C(=O)NC(C)(c3ccc4ccccc4c3)C2=O)c1 (stereo not drawn)	?	.	-2	-8	3	-1	.
CCn1c(COc2ccccc2C)nnc1SCC(=O)N1CCCCC1	9214	-5	-5	-3	0	11	.
COc1ccc(CC(=O)Nc2cccc(-c3nnc(-c4ccc(C)cc4)o3)c2)cc1OC	6379	5	-8	-14	-1	4	.
COc1ccc(-c2cc(=O)n(CCC#N)[nH]2)cc1	9686	1	-6	-6	-1	62*	-27
CCN(C[C@H]1N[C@@](C)(C(=O)OC)[C@H]2C(=O)N(C)C(=O)[C@@H]12)C(=O)Nc1ccc(C(F)(F)F)cc1	2890	.	6	-6	0	0	.
CCCCN1C(=S)NC[C@@H]1c1ccccc1	2791	4	-11	11	0	33*	4
COc1cc(/C=C2/C(=O)NN(c3ccc(Cl)c(Cl)c3)C2=O)cc([N+](=O)[O-])c1O	3936	3	-12	-4	-3	38*	-10
CC(=O)c1ccc(N2CCN(C(=O)C3CCCN(S(=O)(=O)c4cnc[nH]4)C3)CC2)cc1 (stereo not drawn)	?	-6	-3	-6	-1	34*	-10
CC(C(=O)Nc1nc(-c2ccc(F)c(F)c2)cs1)N1C(=O)C2CC=CCC2C1=O (stereo not drawn)	6859	.	-4	?	-7	31*	-8
COc1cc2c(cc1O)[C@@H]1Cc3ccc(OC)c(O)c3CN1CC2	6264	.	-6	-18	-1	105*	93*
CC(c1ccco1)N(Cc1ccco1)C(=O)Nc1ccccc1 (stereo not drawn)	9830	4	-7	-2	0	34*	-20
O=C(Nc1ccc(Br)cc1)c1ccc(F)c(S(=O)(=O)N2CCN(c3ccccn3)CC2)c1	4020	-6	-5	3	0	-1	.
Cc1cnc(C(=O)OCC(=O)c2ccc(F)c(F)c2)cn1	5705	.	-3	1	0	12	.
Cc1cc(Cl)c(C)c(S(=O)(=O)Oc2ccccc2NC(=O)CCC(=O)O)c1Cl	2993	.	-8	-1	0	33*	-6
